Data from PubChem BioAssay (NCATS).
Records with an inconclusive call do not appear. The source made the active and inactive calls. Unless noted, the call rests on the fitted dose curve; in most records, active means well fitted curve in either direction with a large enough effect (not every such curve was filed as active); inconclusive means small, poorly fitted or top-dose-only effect, or another doubt; inactive means flat fitted curve, though single readings scatter.

Biological target: Lysosomal acid glucosylceramidase (Homo sapiens) (UniProt P04062)
Experiment: Glucocerebrosidase-p2 (AID 348; in the data active means potency below about 10 µM; further: potency means the concentration at half of the fitted maximal effect)
Settings: purified GBA, blue fluorogenic substrate, 40 min
In short: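 Normal human glucocerebrosidase (0.2 nM) with blue fluorogenic substrate (80 uM final) in citrate/phosphate pH 5.9 with 10mM sodium taurocholate, 0.01% tween-20; 40 min RT, NaOH/glycine stop; fluorescence Ex 365/Em 440; AC50 from a titration from 0.6 nM upwards.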

Chain of Lysosomal acid glucosylceramidase (Homo sapiens) (P04062 whole entry, looked up): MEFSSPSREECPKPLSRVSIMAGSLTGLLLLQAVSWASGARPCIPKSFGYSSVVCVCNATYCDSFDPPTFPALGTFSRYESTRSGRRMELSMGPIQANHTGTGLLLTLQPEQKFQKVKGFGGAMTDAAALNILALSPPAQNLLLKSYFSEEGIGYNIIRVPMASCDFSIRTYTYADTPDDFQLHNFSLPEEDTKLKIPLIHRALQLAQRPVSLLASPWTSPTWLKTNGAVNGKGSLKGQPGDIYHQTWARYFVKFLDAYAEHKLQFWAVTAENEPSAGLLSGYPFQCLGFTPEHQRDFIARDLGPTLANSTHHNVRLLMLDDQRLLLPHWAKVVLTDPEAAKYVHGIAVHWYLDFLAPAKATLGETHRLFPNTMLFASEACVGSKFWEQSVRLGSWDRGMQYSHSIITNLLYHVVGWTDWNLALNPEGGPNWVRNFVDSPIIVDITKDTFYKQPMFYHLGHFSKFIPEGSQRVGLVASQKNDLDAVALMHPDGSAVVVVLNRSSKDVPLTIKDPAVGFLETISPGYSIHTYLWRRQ

Potency, inactive:
CN1CCN(c2ncc3nc(-c4ccc(F)cc4)c(=O)n(Cc4cccs4)c3n2)CC1 > 11.4 µM, COc1ccc(-c2nc3cnc(N4CCN(C)CC4)nc3n(Cc3cccs3)c2=O)cc1 > 11.4 µM, COc1ccc(-c2nc3cnc(Oc4cccc(Cl)c4)nc3n(C3CC3)c2=O)cc1 > 11.4 µM, Cn1c(=O)c(-c2cccs2)nc2cnc(N3CCNCC3)nc21 > 11.4 µM, COCCn1c(=O)cnc2cnc(Nc3ccccc3)nc21 > 11.4 µM, FC(F)(F)c1ccccc1-c1nc(NCc2cccs2)c2ccccc2n1 > 11.4 µM, COc1ccc(-n2c(=O)c(-c3ccc(F)cc3)nc3cnc(N4CCOCC4)nc32)cc1 > 11.4 µM, COc1ncc2nc(-c3ccc(F)cc3)c(=O)n(C)c2n1 > 11.4 µM, COCCn1c(=O)c(-c2ccc(Cl)cc2)nc2cnc(Nc3ccccc3)nc21 > 11.4 µM, CN1CCN(c2ncc3nc(-c4ccc(Cl)cc4)c(=O)n(-c4ccccc4)c3n2)CC1 > 11.4 µM, COc1cccc(Nc2ncc3nc(CCc4ccccc4)c(=O)n(C)c3n2)c1 > 11.4 µM, COc1ccc(-c2nc3cnc(Oc4ccccc4)nc3n(CCC#N)c2=O)cc1 > 11.4 µM, COc1cccc(Nc2ncc3nc(-c4ccc(Cl)cc4)c(=O)n(C4CC4)c3n2)c1 > 11.4 µM, CN1CCN(c2ncc3nc(-c4cccc(C#N)c4)c(=O)n(Cc4ccc(F)cc4)c3n2)CC1 > 11.4 µM, Cc1nc2cnc(N3CCOCC3)nc2n(C[C@H]2CCCO2)c1=O > 11.4 µM

Tested on: not listed separately
Experiment: AP1 Signaling Pathway (AID 357); further: on the % scale 0 is the no-effect control and ±100 the full control effect
Settings: ME-180 (cervical carcinoma) AP-1-bla reporter, EGF-induced, beta-lactamase ratio, 5 h; at 7.69 µM (top of the series) unless noted
In short: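 AP-1-bla ME-180 cells with beta-lactamase reporter under AP-1 response element, stimulated with EC50 EGF; compounds titrated, 5 hours at 37 degrees Celsius. CCF4 read at 460/530 nm ratio; positive and negative modulators judged by AC50.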

Activity change, negative = inhibition, inactive:
Cc1ccccc1-c1nccc(NCc2cccs2)n1 -5.62%, FC(F)(F)c1ccccc1-c1nc(NCCN2CCOCC2)c2ccccc2n1 -6.06%, N#CCCn1c(=O)c(-c2ccc(F)cc2)nc2cnc(N3CCOCC3)nc21 -0.71%, CS(=O)(=O)Nc1cccc(-c2ccc3ncnc(NC4CC4)c3c2)c1 -14.5%, CN1CCN(c2ncc3nc(CCc4ccccc4)c(=O)n(C4CC4)c3n2)CC1 10.3%, Cc1ccccc1-c1ccc2ncnc(NC3CC3)c2c1 5.4%, Clc1ccccc1-c1nccc(NCc2cccs2)n1 15.2%, O=c1c(-c2ccc(F)cc2)nc2cnc(Oc3ccccc3)nc2n1Cc1cccs1 -11.6%, COc1ccc(Oc2ncc3nc(-c4cn(C)c5ccccc45)c(=O)n(C4CC4)c3n2)cc1 -4.88%, CC(=O)NCCNc1ncnc2ccc(-c3ccoc3)cc12 -5.21%, COCCNc1ncnc2ccc(-c3cccc(NS(C)(=O)=O)c3)cc12 -19.3%, Cc1ccccc1-c1cc(N2CCN(C)CC2)ncn1 -0.925%, c1nc(NC2CCNCC2)c2cc(-c3ccoc3)ccc2n1 -0.789%, CN1CCN(c2ccnc(-c3ccoc3)n2)CC1 21.7%, COc1cccc(Cn2c(=O)c(-c3cccs3)nc3cnc(N(C)C)nc32)c1 -9.34%, Cc1nc2cnc(OCc3ccccc3)nc2n(C)c1=O -10%, COc1ccccc1CCn1c(=O)c(-c2cccc(F)c2)nc2cncnc21 -14.2%, COCCNc1ncnc2ccc(-c3ccccc3C)cc12 -10.5%, CCNc1ncc2nc(-c3cn(C)c4ccccc34)c(=O)n(C)c2n1 -15.1%, COc1ccc(Oc2ncc3nc(-c4ccc(OC)cc4)c(=O)n(C)c3n2)cc1 -7.57%, COc1cccc(Cn2c(=O)c(-c3ccc(F)cc3)nc3cnc(OC)nc32)c1 -1.52%

Biological target: Cytochrome P450 1A2 (Homo sapiens) (UniProt P05177)
Experiment: p450-cyp1a2 (AID 410; calls by dose curve; further: potency means the concentration at half of the fitted maximal effect;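 on Activity change, negative = inhibition: -100% = full effect of reference inhibitor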)
Settings: recombinant CYP1A2, luciferin-ME demethylation, luminescence; series mostly up to 57 µM
In short: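 Read-out is luminescence from luciferin produced by CYP1A2 demethylation of Luciferin-ME (100uM, at Km). Detection reagent stopped the 60 min NADPH-dependent reaction; signals were normalized to 57 uM furafylline.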

Chain of Cytochrome P450 1A2 (Homo sapiens) (P05177 whole entry, looked up): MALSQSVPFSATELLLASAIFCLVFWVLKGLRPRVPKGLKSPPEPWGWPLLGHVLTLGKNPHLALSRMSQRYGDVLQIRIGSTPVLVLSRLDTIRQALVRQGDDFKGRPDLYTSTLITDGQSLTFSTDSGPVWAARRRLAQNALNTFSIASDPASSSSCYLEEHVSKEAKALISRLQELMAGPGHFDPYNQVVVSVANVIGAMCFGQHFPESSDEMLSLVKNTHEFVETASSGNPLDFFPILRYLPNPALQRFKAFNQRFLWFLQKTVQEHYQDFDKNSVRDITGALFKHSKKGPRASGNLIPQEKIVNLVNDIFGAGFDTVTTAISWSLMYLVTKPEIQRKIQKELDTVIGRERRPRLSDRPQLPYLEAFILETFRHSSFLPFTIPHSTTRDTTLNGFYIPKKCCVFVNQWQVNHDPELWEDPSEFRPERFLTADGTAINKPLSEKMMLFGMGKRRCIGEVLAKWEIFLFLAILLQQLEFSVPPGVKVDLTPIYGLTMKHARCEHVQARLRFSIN

Potency, active:
Cc1ccccc1-c1nccc(NCc2cccs2)n1 0.501 µM, CN1CCN(c2ncc3nc(-c4ccc(F)cc4)c(=O)n(Cc4cccs4)c3n2)CC1 25.1 µM, FC(F)(F)c1ccccc1-c1nc(NCCN2CCOCC2)c2ccccc2n1 12.6 µM, Cn1c(=O)c(-c2cccs2)nc2cnc(N3CCNCC3)nc21 10 µM, CS(=O)(=O)Nc1cccc(-c2ccc3ncnc(NC4CC4)c3c2)c1 0.631 µM, CN1CCN(c2ncc3nc(CCc4ccccc4)c(=O)n(C4CC4)c3n2)CC1 12.6 µM, COCCn1c(=O)cnc2cnc(Nc3ccccc3)nc21 1 µM, Cc1ccccc1-c1ccc2ncnc(NC3CC3)c2c1 0.126 µM, COc1ccc(Oc2ncc3nc(-c4cn(C)c5ccccc45)c(=O)n(C4CC4)c3n2)cc1 12.6 µM, CC(=O)NCCNc1ncnc2ccc(-c3ccoc3)cc12 12.6 µM, COCCNc1ncnc2ccc(-c3cccc(NS(C)(=O)=O)c3)cc12 0.794 µM, c1csc(CNc2ncnc3ccc(-c4ccoc4)cc23)c1 3.16 µM, c1nc(NC2CCNCC2)c2cc(-c3ccoc3)ccc2n1 25.1 µM, COc1ncc2nc(-c3ccc(F)cc3)c(=O)n(C)c2n1 0.501 µM, COCCn1c(=O)c(-c2ccc(Cl)cc2)nc2cnc(Nc3ccccc3)nc21 20 µM, CN1CCN(c2ccnc(-c3ccoc3)n2)CC1 12.6 µM, COc1ccccc1CCn1c(=O)c(-c2cccc(F)c2)nc2cncnc21 1.58 µM, CN(C)c1ncnc2ccc(-c3ccoc3)cc12 0.794 µM, CCNc1ncc2nc(-c3cn(C)c4ccccc34)c(=O)n(C)c2n1 0.1 µM, COc1ccc(Oc2ncc3nc(-c4ccc(OC)cc4)c(=O)n(C)c3n2)cc1 3.16 µM

Potency, inactive:
CN1CCN(c2ncc3nc(-c4cccc(C#N)c4)c(=O)n(Cc4ccc(F)cc4)c3n2)CC1
